Screening data deposited in PubChem by National Center for Advancing Translational Sciences (NCATS).
Shown are actives, neighbours in structure and some others; about 14% of the full set was active somewhere.
Pf growth 96h = P. falciparum growth inhibition at 96 hours; Potency, µM (doses to about 28.7 µM), inactives show at the highest dose activity change, negative = inhibition, usual class: inhibitors; P. falciparum luciferase reporter growth, 96 h; 320,000 tested, 6.9% active; further: potency means the concentration at half of the fitted maximal effect
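Infected RBCs, 2% Hct / 0.05% parasitemia final; luciferase-reporter P. falciparum; cpd 96 h, 37 C, 5% CO2; luciferase detection reagent; luminescence.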
Marburg entry inh = inhibitors of Marburg virus binding or cell entry; Marburg virus pseudotyped entry inhibition, cell reporter; Potency, µM (titrated, usually from 37.8 µM), for the others: at the top dose activity change, negative = inhibition, hits mostly inhibitors; 300,000 tested, 1.8% active; AID 540276; calls by dose curve; tested in HEK293 cells; further: potency means the concentration at half of the fitted maximal effect
LASV entry inh = inhibitors of Lassa virus binding or cell entry; 300,000 tested, 1.2% active; Potency, µM (highest dose often 37.9 µM), without a hit: at the highest dose activity change, negative = inhibition, hits mostly inhibitors; Lassa virus pseudotype entry inhibition, cell reporter; AID 540256; calls by dose curve; tested in HEK293 cells; further: potency means the concentration at half of the fitted maximal effect; nearly all actives have a fitted effect of over 50% in size
HCMV inh = human cytomegalovirus inhibition; HFF cells, HCMV-luciferase reporter, 72 h; hits give low values; activity change, negative = inhibition, % at 57.5 µM; 410,000 tested, 4.5% active; AID 1259415; in the data active means activity change below about -60%; inconclusive means no clear call, values can overlap the other calls; inactive means above about -39%
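Screen run at 2 compound doses on HFFs infected with reporter HCMV, MOI 1 PFU/cell. Luciferase activity from cell lysates at 72 h post infection gave inhibition relative to buffer-only and Salinomycin wells.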
Pf growth 48h = inhibits P. falciparum growth in the first generation, 48 h. Potency, µM (series often up to 28.7 µM), for the others: top-dose activity change, negative = inhibition, most hits filed as inhibitors. P. falciparum luciferase growth in erythrocytes, 48 h. 310,000 tested, 5.9% active; further: potency means the concentration at half of the fitted maximal effect
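A one-generation exposure of luciferase-tagged malaria parasites in RPMI 1640/Albumax erythrocyte culture, 37 C and 5% CO2. Inhibition is inferred from decreased luminescence after adding detection reagent.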
HCV inh = inhibitors of hepatitis C virus infection. Huh7.5.1 HCVcc-Cre infection, luciferase reporter, 44 h. Potency, µM (highest dose often 41.8 µM), without a hit: at the top dose activity change, negative = inhibition, actives largely listed as inhibitors. 340,000 tested, 3.4% active. AID 651820; further: potency means the concentration at half of the fitted maximal effect
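After 44 h co-culture of compound, cells and HCVcc-Cre (~0.5 moi), substrate is added for 15 min at room temperature and luciferase measured over 15 sec. Cells were seeded at 1,000/well and pre-cultured 4 h.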
Starred values were filed as active, the others as inactive; ? = inconclusive; nt = not tested or not shown; ! = not confirmed by another sample; [ ] = remark or other dose. Unless noted, the call rests on the fitted dose curve; in most records, active means well fitted inhibition curve with a large enough effect; inconclusive means small, poorly fitted or top-dose-only effect, or another doubt; inactive means no such curve, though single readings can be large or run the other way. On the % scale 0 is the no-effect control and ±100 the full control effect.

SMILES	Pf growth 96h	Marburg entry inh	LASV entry inh	HCMV inh	Pf growth 48h	HCV inh
O=C(Nc1ccc2nc(SCC(=O)N3CCc4ccccc43)sc2c1)c1ccc(Cl)cc1	nt	6.9%[46.1 µM]	?	-93.1*	nt	nt
COc1cc(C(O)c2nc(-c3cccc(F)c3)cs2)ccc1F (stereo not drawn)	nt	nt	nt	-24.4	nt	nt
N#Cc1ccc(CSc2nnc(-c3ccccn3)n2-c2ccccc2)cc1	nt	?	?	-0.3	-15.9%	-1.0%
O=C(Nc1ccn2ccnc2n1)c1ccccc1OC(F)(F)F	nt	nt	nt	-29.6	nt	nt
COc1ccc(CC(=O)c2ccc(OC)c(OC)c2C)cc1OC	10.4µM*	?	?	-30.4	?	?
Cc1cc(-n2c(C)nc3ccccc3c2=O)ccc1NC(=O)c1ccc([N+](=O)[O-])cc1	nt	nt	2.9%[46.1 µM]	5.5	nt	nt
Cc1ccc(C(=O)N/N=C\c2ccc[nH]2)cc1[N+](=O)[O-]	1.7%	4.47µM*	8.91µM*	-6.7	23.6%	4.47µM*
CN(C)CCCCOc1ccccc1-c1ccccc1	-5.9%	13µM*	?	9.5	?	0.1%
N#Cc1ccccc1CSc1nnc2ccc3ccccc3n12	nt	12.9%[46.1 µM]	0.9%[46.1 µM]	3.6	nt	nt
O=C(Nc1cccc(Cl)c1)c1ccc(F)c(S(=O)(=O)NCc2cccs2)c1	-8.9%	?	?	-92.8*	2.3%	?
CCOCCc1nn2c(=O)cc(COC(=O)c3cccc(C)c3)nc2s1	nt	nt	-23.1%[46.1 µM]	-6.6	nt	nt
COc1ccc(/C=N/n2c(=O)[nH]c3c([nH]c4ccc(Br)cc43)c2=O)cc1CN1CCOCC1	?	-26.2%	19.6%	70.8	?	2.8%
Oc1ccc(/C=C/c2cc(O)cc(O)c2)cc1	2.4%	3.16µM*	7.3µM*	64.1	1.9%	-6.7%[8.37 µM]
C=C1CCC[C@]2(C)C[C@H]3OC(=O)C(CNC(C)(CO)CO)[C@H]3CC12 (stereo partly drawn)	?	?	8.6%	-85.6*	nt	-9.0%
Cc1ccc(-c2nc(CN(C)C)cc(CN(C)C)c2O)cc1	?	-17.5%[46.1 µM]	26.5%	0.5	6.57µM*	4.1%
COC(=O)[C@]12C[C@H](CC(=O)NCC34CC5CC(CC(C5)C3)C4)C(=O)N(CCC3=CCCCC3)C1=C[C@H](COCc1ccccc1)O[C@@H]2C	nt	nt	nt	50.4	nt	nt
CC1C(=O)C(C)C(c2ccc(Cl)cc2)NC1c1ccc(Cl)cc1 (stereo not drawn)	nt	?	?	-20.4	nt	-25.3%
COc1cccc(C(=O)N2c3cc(C)ccc3OCC2C(C)(C)C)c1 (stereo not drawn)	?	?	-7.6%[46.1 µM]	6.1	10.2%	5.5%
CCc1cccc(C)c1NC(=O)C(NS(=O)(=O)c1ccc2c(c1)CCC(=O)N2)c1ccccc1 (stereo not drawn)	nt	-0.4%[46.1 µM]	-2.4%[46.1 µM]	-9.2	nt	nt
CC(=O)n1c2ccccc2c2nc3ccccc3nc21	2.62µM*	nt	nt	nt	44.3%	-0.9%
CSCC[C@H](NC(=O)C(C)Oc1ccc(Cl)cc1)c1nc2ccccc2[nH]1 (stereo partly drawn)	6.57µM*	?	-12.0%	-14.4	?	-7.4%
CC(C)Oc1cc(F)ccc1-c1cc(C(=O)Nc2cccc(C(F)(F)F)c2)[nH]n1	nt	nt	nt	-63.9*	nt	nt
CN(CC(=O)Nc1ccc(OC(F)(F)F)cc1)C(=O)c1ccc(N2CCCC2=O)cc1	-20.8%	nt	nt	-69.7*	-15.4%	4.47µM*
C=C(C)CSc1nc2sc3c(c2c(=O)n1-c1ccccc1)CCN(C)C3	0.828µM*	nt	nt	-16.2	1.47µM*	?
CCOC(=O)N1CCC(n2c(SCC(=O)NCCC3=CCCCC3)nc3ccccc3c2=O)CC1	?	?	?	-34.4	9.28µM*	?
SMILES	Pf growth 96h	Marburg entry inh	LASV entry inh	HCMV inh	Pf growth 48h	HCV inh
COc1ccccc1CNc1cc(-c2ccccc2)ccc1OC	9.28µM*	-23.7%	1.4%	-13.8	?	-0.3%
CN(C)c1ncc(CN2CCC(C(=O)Nc3ccc(-n4cccn4)cc3)CC2)s1	17.3%	18.9%	10.7%	-5.8	2.62µM*	13.6%
COc1ccc(NS(=O)(=O)c2cccc(NC(=O)NCCCl)c2)cc1	?	8.4%[46.1 µM]	nt	64.8	-17.8%	7.94µM*
COc1ccc(S(=O)(=O)N(CC(=O)NCCSc2ccc(C)cc2)c2ccc(C)cc2)cc1	nt	?	-2.9%[46.1 µM]	-22.3	nt	nt
CCCCn1c(=O)n(CC2CCC(C(=O)NCCCOC)CC2)c(=O)c2sccc21 (stereo not drawn)	nt	nt	?	5.5	nt	nt
CC(=O)N1CCc2cc(S(=O)(=O)NC(Cc3ccccc3)C(=O)Nc3ccc(Cl)cc3)ccc21 (stereo not drawn)	nt	?	18.0%[46.1 µM]	-16.4	nt	nt
Cc1cc(C)cc(N(CC(=O)NCc2ccc3c(c2)OCO3)C(=O)CCC(=O)Nc2ccccn2)c1	?	?	10µM*	1.5	1.31µM*	-9.0%
C=C(C)C(O)/C=C/c1ccc(Br)cc1 (stereo not drawn)	nt	11.6%[14.2 µM]	nt	nt	nt	nt
O=[S+]1([O-])C[C@H](N2CC[C@@H](O)C2)[C@H](COCc2ccccc2)N1	nt	nt	-4.0%[46.1 µM]	nt	nt	nt
CN(C)c1ccc(CN2CCc3nc(N4CCN(c5ccccn5)CC4)ncc3C2)cc1	nt	nt	?	-29.2	nt	nt
COc1ccc(-c2csc3ncnc(N4CCN(c5ccccc5)CC4)c23)cc1	?	?	?	-30.1	?	?
OCCNc1nc(-c2ccccc2)nc2ccccc12	-14.6%	-0.8%[46.1 µM]	-24.5%	73.9	9.4%	7.94µM*
Cc1cc2oc(C(=O)N(Cc3ccco3)Cc3ccccc3Cl)c(C)c2cc1C	nt	-4.7%[46.1 µM]	-1.0%[46.1 µM]	-13.3	nt	nt
COc1ccc(Cl)cc1NC(=O)CNCC(c1ccccc1)N(C)C (stereo not drawn)	-12.6%	?	-11.7%	7.6	-0.7%	-4.3%
OCCCNc1nc(-c2ccc(Cl)cc2)nc2ccccc12	?	nt	nt	28.4	-8.3%	12.6µM*
O=C(Nc1ccc(-c2nc3ccccc3[nH]2)cc1)c1ccc(N2C(=O)CCC2=O)cc1	-21.8%	-0.9%	-0.4%	16.7	-12.3%	1.1%
NC(=O)c1c(NC(=O)c2ccc(N3C(=O)CCC3=O)cc2)sc2c1CCCC2	?	nt	nt	-16.6	-11.6%	?
C[C@H]1C=CC(=O)O[C@H]1c1ccccc1	nt	nt	nt	-77.4*	nt	14.8%
CCOc1ccc(C(C(=O)NCC2CCCO2)N(Cc2cccc(OC)c2)C(=O)c2snc(C(N)=O)c2N)cc1 (stereo not drawn)	?	?	nt	14.6	13.1µM*	-20.5%
COc1ccc(C)cc1NC(=O)c1nn(-c2ccccc2)cc1OC	2.94µM*	?	?	-16.2	-71.6%	7.08µM*
